We go through 88 sequences from article PMC10668032, “Altered binding affinity of SIX1-Q177R correlates with enhanced WNT5A and WNT pathway effector expression in Wilms tumor”.

In all, about 33,000 sequences were measured (“e-score”: median about -0.05, highest 2% from about 0.38 on). This is one part of a sample in which the highest values are shown more often than they occur.

In the test the target is T1, SIX1-Q177R homeodomain (human, UniProt Q15475 108-198, Q177R).
T1 sequence: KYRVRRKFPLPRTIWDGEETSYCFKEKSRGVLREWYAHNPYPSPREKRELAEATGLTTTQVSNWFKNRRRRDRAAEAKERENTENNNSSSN
The test can be described thus: universal protein binding microarray; Universal all-10-mer PBM (8x60K, AMADID 030236), 300 nM GST-tagged protein, Alexa Fluor 488 anti-GST; buffer, salt, pH and temperature not stated (as in Berger); high values mean tight binding. Particulars: protein: ivt; tags: N-terminal GST; dsDNA, one strand shown. The procedure, abridged: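 Duplicate protein binding microarrays (universal 'all 10-mer', 8×60K format) were incubated with GST-tagged homeodomains at 300 nM final concentration. Binding was quantified as 8-mer E-scores with the Universal PBM Analysis Suite.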
In the case of ATACCGGG, the binding signal amounted to 0.213 ± 0.0219 E-score. Regarding AAGGTGCA, the binding signal is 0.222 ± 0.0217 E-score. For the sequence CGTGTGAA, the binding signal was 0.302 ± 0.00315 E-score. With ACCCGCTC, the binding signal came out at 0.227 ± 0.00437 E-score. As for AGGGTATA, the figure is 0.199 ± 0.0079 E-score. Regarding ACGCCCAG, the binding signal was determined as 0.1915 ± 0.000269 E-score. For CAACCCCC, the binding signal is 0.242 ± 0.0559 E-score. As for CGAGTCAC, the figure is 0.196 ± 0.0324 E-score; as for CCGGGTCG, 0.248 ± 0.0288 E-score. For GTGTATCA, the binding signal is 0.392 ± 0.0104 E-score. In the case of CACTCCTC, the binding signal was 0.201 ± 0.00344 E-score. Regarding ACTATGCG, the binding signal was determined as 0.17 ± 0.0186 E-score. Regarding ACCTGGTG, the binding signal is 0.322 ± 0.00697 E-score. GGGGTACC: the binding signal was found to be 0.247 ± 0.0225 E-score. On to TACACCAA, for which the binding signal came out at 0.4751 ± 0.00401 E-score. For CGTGTCTC, the binding signal amounted to 0.338 ± 0.00573 E-score. For CACCCGTC, the binding signal was 0.338 ± 0.01 E-score.

On to TGTACGAA, for which the binding signal was 0.157 ± 0.0609 E-score.

Take GACACCAC: the binding signal stood at 0.489 ± 0.00507 E-score. As for AACCCCGA, the binding signal is 0.232 ± 0.0298 E-score. For the sequence ACACGACA, the binding signal was found to be 0.404 ± 0.00581 E-score. For CCCGTGTA, the binding signal was 0.453 ± 0.00915 E-score.

As to CCGACTCC, the binding signal came out at 0.159 ± 0.044 E-score. Turning to CTGGTACA, the binding signal is 0.21 ± 0.0391 E-score. Consider ACGCCCGA, for which the binding signal was found to be 0.17 ± 0.0302 E-score. Consider ACCCTATC, for which the binding signal stood at 0.17 ± 0.0179 E-score. The value for AACCCCGC was 0.194 ± 0.0341 E-score; that for AGGGGTGC was 0.221 ± 0.0348 E-score.

As for CACGACCG, the binding signal is 0.225 ± 0.0274 E-score.

As for AGCACCAT, the binding signal was found to be 0.16 ± 0.0114 E-score. Turning to AGGTGTCG, the binding signal came out at 0.4794 ± 0.00471 E-score. As for GGGTTAAA, the figure is 0.214 ± 0.0192 E-score. For CACCCGCG, the binding signal amounted to 0.301 ± 0.00786 E-score. For CGCGTGTA, the binding signal was 0.43 ± 0.00692 E-score. With CACCCTTA, the binding signal was 0.263 ± 0.0167 E-score. On to CACTAAGA, for which the binding signal was 0.17 ± 0.0243 E-score. As to TACACATA, the binding signal was found to be 0.209 ± 0.0376 E-score. Turning to ACCCCCCT, the binding signal turned out to be 0.302 ± 0.0219 E-score. As for GTGTGCGA, the binding signal amounted to 0.173 ± 0.0312 E-score. As for GGGGTCCA, the figure is 0.268 ± 0.0349 E-score; as for TAGTTACA, 0.249 ± 0.0533 E-score. For GACACAAC, the binding signal came to 0.207 ± 0.0332 E-score. Regarding GGTGTCAA, the binding signal was determined as 0.49013 ± 0.000481 E-score. For the sequence TAGCACCA, the binding signal stood at 0.2242 ± 0.00214 E-score.

Consider ACTGGATC, for which the binding signal came out at 0.155 ± 0.0197 E-score. The value for GGGTATGA was 0.186 ± 0.0167 E-score. The value for ACACTGGG was 0.412 ± 0.0164 E-score.

For CGCAAACA, the binding signal was 0.181 ± 0.0196 E-score. As for CGGAGTAC, the figure is 0.229 ± 0.00578 E-score. As for TGACACCA, the figure is 0.4915 ± 0.00377 E-score; as for ACCGTGTA, 0.4376 ± 0.00046 E-score.

TAGTATCA: the binding signal was 0.221 ± 0.0229 E-score. GGATCTGA: the binding signal was 0.194 ± 0.0532 E-score. GCAGGGTA: the binding signal was 0.162 ± 0.00253 E-score. As for CCCTGTCC, the figure is 0.152 ± 0.0156 E-score; as for AGGGGGAT, 0.23 ± 0.0203 E-score; as for ACCTAGAG, 0.175 ± 0.0492 E-score. The value for CGTGTGTC was 0.289 ± 0.0336 E-score.

In the case of TAACACCA, the binding signal was 0.477 ± 0.00686 E-score. Turning to ACAGTGTA, the binding signal stood at 0.381 ± 0.0259 E-score. In the case of CACCCTCA, the binding signal came to 0.264 ± 0.0103 E-score. Turning to CACTGCAC, the binding signal came to 0.223 ± 0.0117 E-score. In the case of CATTACAC, the binding signal turned out to be 0.452 ± 0.0182 E-score. Take ATGTGTCA: the binding signal was determined as 0.253 ± 0.0258 E-score.

On to TGGGTACA, for which the binding signal amounted to 0.29 ± 0.00578 E-score. Regarding CCGGACAC, the binding signal was found to be 0.427 ± 0.0142 E-score. As for GATCAACA, the figure is 0.206 ± 0.00474 E-score; as for AGGGTAAC, 0.176 ± 0.0073 E-score. For the sequence TACACGAA, the binding signal was found to be 0.3773 ± 0.000856 E-score. As to CCTCGACA, the binding signal came to 0.218 ± 0.00226 E-score. In the case of GAACGACA, the binding signal was 0.238 ± 0.0152 E-score.

Regarding CGAAACAC, the binding signal turned out to be 0.339 ± 0.0288 E-score.

In the case of GGGTTTAA, the binding signal worked out at 0.232 ± 0.0257 E-score. For CCGCGCGG, the binding signal is 0.172 ± 0.0537 E-score. As for GAAGGGTA, the figure is 0.169 ± 0.0222 E-score; as for AGATGACA, 0.1652 ± 0.000311 E-score. On to TGTGTCAA, for which the binding signal is 0.303 ± 0.0203 E-score. The value for ACCATCAG was 0.181 ± 0.0146 E-score; that for GGGTGGTA was 0.194 ± 0.0128 E-score. For CCCAGGTA, the binding signal was determined as 0.203 ± 0.0198 E-score. For GTATCGTA, the binding signal amounted to 0.18 ± 0.0138 E-score.

Take CCACACCG: the binding signal was 0.363 ± 0.0269 E-score. Turning to CACCTCTA, the binding signal stood at 0.295 ± 0.0114 E-score.

Take ACGATGGG: the binding signal is 0.151 ± 0.0168 E-score.

Consider AACACGAT, for which the binding signal worked out at 0.358 ± 0.00931 E-score. As for CACGGTGG, the figure is 0.26 ± 0.0142 E-score; as for CAAGACAC, 0.4021 ± 0.00161 E-score. As for CACACCTC, the binding signal was 0.403 ± 0.00914 E-score.
